Measured values from PubChem BioAssay AID1159580 (chemical genetic matrix, 2015).
Hit rate of the full screen: of about 5,500 compounds, about 2,000 (36%) were called active. About 18% were inconclusive and are not listed. Cut-off read from the data, not from the text of the source: active = normalized growth mostly below about 0.91 (no sharp cut-off); inconclusive = no clear call, values can overlap the other calls; inactive = mostly above about 0.92. The list shows a part of the results.

Assay: chemical genetic growth profiling, strain panel (AID 1159580);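 note: tested at 20 µM; growth read once vehicle control cultures reached saturation at 30 °C; 1 = growth at the plate median or of vehicle wells; lower values mean less growth of the strain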
Conditions: growth OD

Measured: normalized growth

CS(=O)(=O)c1ccc(C2=C(c3ccccc3)C(=O)OC2)cc1
inactive: S. cerevisiae deletion strains, locus YJR066W, strain TOR1, active compounds read low 0.97 | S. cerevisiae deletion strains, locus YJR075W, strain HOC1, active compounds read low 0.992 | S. cerevisiae deletion strains, locus YKL009W, strain mrt4, active compounds read low 0.949 | S. cerevisiae deletion strains, locus YKL068W, active compounds read low 0.983 | S. cerevisiae deletion strains, locus YKL085W, strain MDH1 (second series), active compounds read low 0.979 | S. cerevisiae deletion strains, locus YKL085W, strain MDH1, active compounds read low 0.979 | S. cerevisiae deletion strains, locus YKL160W, strain elf1, active compounds read low 0.988 | S. cerevisiae deletion strains, locus YKL190W, strain CNB1, active compounds read low 0.98 | S. cerevisiae deletion strains, locus YKR001C, strain vps1, active compounds read low 0.987 | S. cerevisiae deletion strains, locus YKR026C, strain gcn3, active compounds read low 0.983 | S. cerevisiae deletion strains, locus YKR091W, strain srl3, active compounds read low 0.961 | S. cerevisiae deletion strains, locus YLL001W, strain dnm1, active compounds read low 0.999 | S. cerevisiae deletion strains, locus YLL026W, active compounds read low 0.985 | S. cerevisiae deletion strains, locus YLL041C, strain sdh2, active compounds read low 0.994 | S. cerevisiae deletion strains, locus YLR027C, strain aat2, active compounds read low 0.978 | S. cerevisiae deletion strains, locus YLR039C, strain RIC1, active compounds read low 0.951 | S. cerevisiae deletion strains, locus YLR058C, strain SHM2, active compounds read low 1 | S. cerevisiae deletion strains, locus YLR102C, strain apc9, active compounds read low 0.992 | S. cerevisiae deletion strains, locus YLR113W, strain HOG1, active compounds read low 1.01 | S. cerevisiae deletion strains, locus YLR221C, strain rsa3, active compounds read low 0.974 | S. cerevisiae deletion strains, locus YLR258W, strain gsy2, active compounds read low 0.988 | S. cerevisiae deletion strains, locus YLR262C, strain YPT6 (second series), active compounds read low 0.96 | S. cerevisiae deletion strains, locus YLR262C, strain YPT6, active compounds read low 0.965 | S. cerevisiae deletion strains, locus YLR268W, strain sec22, active compounds read low 0.971 | S. cerevisiae deletion strains, locus YLR320W, strain mms22, active compounds read low 0.991 | S. cerevisiae deletion strains, locus YLR330W, strain CHS5, active compounds read low 0.986 | S. cerevisiae deletion strains, locus YLR342W, strain FKS1 (second series), active compounds read low 1.01 | S. cerevisiae deletion strains, locus YLR342W, strain FKS1, active compounds read low 0.966 | S. cerevisiae deletion strains, locus YLR357W, strain rsc2, active compounds read low 0.955 | S. cerevisiae deletion strains, locus YLR370C, strain arc18, active compounds read low 0.971 | S. cerevisiae deletion strains, locus YLR371W, strain rom2, active compounds read low 0.981 | S. cerevisiae deletion strains, locus YLR384C, strain iki3, active compounds read low 0.992 | S. cerevisiae deletion strains, locus YLR418C, strain cdc73, active compounds read low 0.987 | S. cerevisiae deletion strains, locus YML016C, strain PPZ1, active compounds read low 1 | S. cerevisiae deletion strains, locus YML032C, strain rad52, active compounds read low 0.97 | S. cerevisiae deletion strains, locus YML120C, strain ndi1, active compounds read low 0.959 | S. cerevisiae deletion strains, locus YML124C, strain tub3, active compounds read low 0.989 | S. cerevisiae deletion strains, locus YMR058W, strain fet3, active compounds read low 0.978 | S. cerevisiae deletion strains, locus YMR078C, strain ctf18, active compounds read low 0.985 | S. cerevisiae deletion strains, locus YMR125W, strain sto1, active compounds read low 0.961 | S. cerevisiae deletion strains, locus YMR129W, active compounds read low 0.988 | S. cerevisiae deletion strains, locus YMR205C, strain PFK2, active compounds read low 0.986 | S. cerevisiae deletion strains, locus YMR223W, strain ubp8, active compounds read low 0.982 | S. cerevisiae deletion strains, locus YMR231W, strain pep5, active compounds read low 0.992 | S. cerevisiae deletion strains, locus YMR263W, strain SAP30, active compounds read low 0.958 | S. cerevisiae deletion strains, locus YMR307W, strain GAS1, active compounds read low 0.998 | S. cerevisiae deletion strains, locus YNL067W, strain RPL9B, active compounds read low 0.953 | S. cerevisiae deletion strains, locus YNL071W, strain lat1, active compounds read low 0.979 | S. cerevisiae deletion strains, locus YNL128W, strain TEP1, active compounds read low 0.985 | S. cerevisiae deletion strains, locus YNL153C, strain GIM3, active compounds read low 0.994 | S. cerevisiae deletion strains, locus YNL183C, strain NPR1, active compounds read low 0.984 | S. cerevisiae deletion strains, locus YNL209W, strain ssb2, active compounds read low 0.951 | S. cerevisiae deletion strains, locus YNL233W, strain BNI4, active compounds read low 0.992 | S. cerevisiae deletion strains, locus YNL248C, strain rpa49, active compounds read low 0.965 | S. cerevisiae deletion strains, locus YNL250W, strain rad50, active compounds read low 0.995 | S. cerevisiae deletion strains, locus YNL271C, strain bni1, active compounds read low 0.971 | S. cerevisiae deletion strains, locus YNL298W, strain CLA4, active compounds read low 0.99 | S. cerevisiae deletion strains, locus YNL307C, strain MCK1, active compounds read low 0.986 | S. cerevisiae deletion strains, locus YNL322C, strain KRE1 (second series), active compounds read low 0.97 | S. cerevisiae deletion strains, locus YNL322C, strain KRE1, active compounds read low 0.994 | S. cerevisiae deletion strains, locus YNR049C, strain mso1, active compounds read low 0.964 | S. cerevisiae deletion strains, locus YNR052C, strain pop2, active compounds read low 0.975 | S. cerevisiae deletion strains, locus YOL006C, strain TOP1, active compounds read low 0.91 | S. cerevisiae deletion strains, locus YOL012C, strain htz1 1.22 | S. cerevisiae deletion strains, locus YOL147C, strain pex11, active compounds read low 0.995 | S. cerevisiae deletion strains, locus YOR001W, strain rrp6, active compounds read low 0.979 | S. cerevisiae deletion strains, locus YOR061W, strain CKA2, active compounds read low 1 | S. cerevisiae deletion strains, locus YOR069W, strain VPS5, active compounds read low 1 | S. cerevisiae deletion strains, locus YOR070C, strain gyp1, active compounds read low 0.977 | S. cerevisiae deletion strains, locus YOR080W, strain dia2, active compounds read low 0.962 | S. cerevisiae deletion strains, locus YOR083W, strain WHI5, active compounds read low 0.975 | S. cerevisiae deletion strains, locus YOR106W, strain vam3, active compounds read low 0.968 | S. cerevisiae deletion strains, locus YOR136W, strain idh2, active compounds read low 0.992 | S. cerevisiae deletion strains, locus YOR144C, strain elg1, active compounds read low 0.975 | S. cerevisiae deletion strains, locus YOR184W, strain ser1, active compounds read low 0.975 | S. cerevisiae deletion strains, locus YOR231W, strain MKK1, active compounds read low 1.03 | S. cerevisiae deletion strains, locus YOR265W, strain rbl2, active compounds read low 0.973 | S. cerevisiae deletion strains, locus YOR270C, strain vph1, active compounds read low 0.933 | S. cerevisiae deletion strains, locus YOR290C, strain snf2, active compounds read low 0.972 | S. cerevisiae deletion strains, locus YOR316C, strain cot1, active compounds read low 0.987 | S. cerevisiae deletion strains, locus YPL051W, strain arl3, active compounds read low 0.986 | S. cerevisiae deletion strains, locus YPL055C, strain LGE1, active compounds read low 0.957 | S. cerevisiae deletion strains, locus YPL078C, strain atp4, active compounds read low 0.986 | S. cerevisiae deletion strains, locus YPL106C, strain sse1, active compounds read low 0.942 | S. cerevisiae deletion strains, locus YPL240C, strain hsp82, active compounds read low 0.969 | S. cerevisiae deletion strains, locus YPL241C, strain CIN2, active compounds read low 0.994 | S. cerevisiae deletion strains, locus YPL256C, strain CLN2, active compounds read low 1.06 | S. cerevisiae deletion strains, locus YPR141C, strain kar3, active compounds read low 0.98 | S. cerevisiae deletion strains, locus YPR163C, strain tif3, active compounds read low 0.989 | S. cerevisiae deletion strains, locus YPR167C, strain met16, active compounds read low 0.978 | S. cerevisiae deletion strains, strain wtn01, active compounds read low 0.985 | S. cerevisiae strains, strain wild type, active compounds read low 0.989
